# Test results: PubChem BioAssay AID651863 (Broad Institute, 2012)
# Entries with a potency or affinity are not part of this list. A number with no mark means an inactive call. Activity calls are given as the source filed them.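 Rule for the calls: active = compounds whose fitted half-maximal cell-killing dose is at most twice the top tested dose; inconclusive = flat curve with 30 to 70 percent signal loss, or poor fit; inactive = the rest.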
# Experiment: kidney cell line viability loss – HEK293T, luminescence plate reader, powder samples, set 4, cytotoxicity control, dose response (AID 651863)
# Settings: CellTiter-Glo ATP luminescence, 48 h; series mostly up to 26 µM
Compound,outcome,"activity change, negative = cytotoxicity"
O=C(O)C1CCCCC1C(=O)N1CCc2ccccc2[C@H]1C(=O)NCCc1ccccc1 (some centres not stated),inactive,
O=C(O)[C@H]1CCCC[C@H]1C(=O)N1CCC2=C(CCCC2)C1CN1C(=O)c2ccccc2C1=O (some centres not stated),inactive,
O=C(O)c1ccccc1C(=O)NC[C@@H]1c2ccccc2CCN1C(=O)[C@@H]1CCCC[C@@H]1C(=O)O,inactive,
O=C(NCCO)c1ccccc1C(=O)NC[C@@H]1c2ccccc2CCN1C(=O)C1CCCCC1C(=O)O (some centres not stated),inactive,
O=C(Oc1cc(CN2C(=O)c3ccccc3C2=O)c2ccccc2[n+]1[O-])c1cccc(Cl)c1,inactive,
O=C1c2ccccc2C(=O)N1CC1c2ccccc2CCN1C(=O)Cc1ccccc1 (configuration not stated),,0.765% [at 6 µM]
O=C(O)C1CCCCC1C(=O)N1CCc2ccccc2C1CN1C(=O)c2ccccc2S1(=O)=O (configuration not stated),inactive,
O=C(O)[C@H]1CCCC[C@H]1C(=O)NC(CN1C(=O)c2ccccc2C1=O)c1ccccc1 (some centres not stated),inactive,
O=C(O)Cc1ccccc1C(=O)N1CCc2ccccc2[C@H]1CN1C(=O)c2ccccc2C1=O,inactive,
O=C(O)[C@H]1CCCC[C@H]1C(=O)N1CCc2ccccc2[C@H]1CNS(=O)(=O)c1ccccc1,inactive,
Cc1ccc(S(=O)(=O)NNc2nc(N3CC(O)CC3C(=O)O)nc3ccccc23)cc1 (configuration not stated),inactive,
NC(=O)c1ccccc1C(=O)NC[C@@H]1c2ccccc2CCN1C(=O)[C@@H]1CCCC[C@@H]1C(=O)O,inactive,
O=C1c2ccccc2C(=O)N1CC1=NCCc2ccccc21,inactive,
O=C(O)[C@H]1CCCC[C@H]1C(=O)N1CCc2ccccc2[C@H]1CNS(=O)(=O)c1ccc([N+](=O)[O-])cc1,inactive,
O=C(O)[C@H]1CCCC[C@H]1C(=O)N1CCc2ccccc2[C@H]1CNc1nc(Cl)nc2ccccc12,inactive,
COC(=O)C1CCCCC1C(=O)N1CCc2ccccc2C1CN1C(=O)c2ccccc2C1=O (configuration not stated),inactive,

Compound,outcome,"activity change, negative = cytotoxicity"
Cc1ccc(S(=O)(=O)Nc2cc(C(C(=O)OC(C)C)C(=O)C(F)(F)F)c(O)c3ccccc23)cc1 (configuration not stated),inactive,
O=C(NC[C@@H]1c2ccccc2CCN1C(=O)[C@@H]1CCCC[C@@H]1C(=O)O)c1ccc(CCl)cc1,inactive,
O=C(O)CCC(=O)N1CCc2ccccc2C1CN1C(=O)c2ccccc2C1=O (configuration not stated),inactive,
CCOC(=O)Cc1nc(NS(=O)(=O)c2c(C)cc(C)cc2C)c2ccccc2n1,inactive,
Cc1ccc(S(=O)(=O)NNc2nc(C(C(=O)OC(C)C)C(=O)C(F)(F)F)nc3ccccc23)cc1 (configuration not stated),inactive,
O=C(O)C1CCCCC1C(=O)N1CCc2ccccc2C1CN1C(=O)Cc2ccccc2C1=O (configuration not stated),inactive,
O=C(O)[C@H]1CCCC[C@H]1C(=O)N1CCc2ccccc2C1 (racemic),inactive,
Cc1ccc(S(=O)(=O)NC[C@@H]2c3ccccc3CCN2C(=O)[C@@H]2CCCC[C@@H]2C(=O)O)c(C)c1,inactive,
O=C1c2ccccc2C(=O)N1C[C@H]1NCCc2ccccc21,inactive,
O=C(NC[C@@H]1c2ccccc2CCN1C(=O)[C@@H]1CCCC[C@@H]1C(=O)O)c1ccccc1CO,inactive,
O=C(O)C1CCCCC1C(=O)Nc1ccccc1CN1C(=O)c2ccccc2C1=O (configuration not stated),inactive,
COc1ccccc1CCNC(=O)[C@@H]1c2ccccc2CCN1C(=O)C1CCCCC1C(=O)O (some centres not stated),inactive,
NC(=O)[C@H]1CCCC[C@H]1C(=O)N1CCc2ccccc2[C@H]1CN1C(=O)c2ccccc2C1=O,inactive,
O=C(NC[C@@H]1c2ccccc2CCN1C(=O)[C@@H]1CCCC[C@@H]1C(=O)O)c1ccc(CN2CCOCC2)cc1,inactive,
O=C(O)CCCC(=O)N1CCc2ccccc2C1CN1C(=O)c2ccccc2C1=O (configuration not stated),inactive,
COC(=O)[C@H]1CCCC[C@H]1C(=O)N1CCc2ccccc2[C@H]1CN1C(=O)c2ccccc2C1=O,inactive,
